SMILES strings stand for the structures. This is part of a sample that, as a whole, favours compounds with a hit. Of some 83,000 tested, about 20% had one in any assay.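 Compound tested at a single concentration for 48 hours in 96-well plates; a percent growth value below 10 was scored as active.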 Calls of active or inactive are those of the source.

For the assay, the system named is HL-60(TB) leukemia. The experiment in a line: NCI-60 one-dose screen, 48 h (100 = growth as untreated, 0 = no growth, -100 = all killed). Particulars: 10 µM unless noted.
In the case of `COc1cc(C2CC(c3cc(OC)c(OC)c(OC)c3)=Nc3c(N)nc(N)nc3N2)ccc1Oc1nc(Nc2ccc(F)cc2)nc(N(C)C)n1` (stereo not drawn), the growth was 8.45% (active).

On to `C/C(=C\CSc1ccccc1C(=O)O)CCCC(C)CCCC(C)CCCC(C)C` (stereo not drawn), for which the growth is 41.2% (inactive).

Take `Brc1ccc(N/N=C/c2c[nH]c3ccc(Br)cc23)nc1`: the growth is -17.2% (active).

Take `CSc1ccccc1NC(=O)c1ccc2nnn(/C(C#N)=C/c3ccccn3)c2c1`: the growth was -31.5% (active).

On to `Clc1ccc(Nc2nnc(-c3c[nH]c4ccccc34)o2)cc1`, for which the growth was 43.4% (inactive).

Turning to `O=C(NO)c1ccc(CNc2nc(-c3ccccc3)c3ccccc3n2)cc1`, the growth is -4.14% (active).

As for `O=C(CSc1nc2ccccc2c(=O)[nH]1)NCCN1CCCCC1`, the growth was 94.4% (inactive).

Turning to `CN(C)c1nc(NCCNS(=O)(=O)c2ccc(C(=O)/C=C/c3ccc(Cl)cc3)cc2)nc(N2CCOCC2)n1`, the growth is 16.8% (inactive).

`O=C(Nc1nc2ccccc2s1)c1ccc(Br)cc1`: the growth is 99.1% (inactive).

`Cc1ccc(-c2cc(C(=O)N=Nc3c(O)[nH]c4ccc(F)cc34)c3ccccc3n2)cc1`: the growth was 88.4% (inactive).

Turning to `Nc1nc(-c2ccccc2)c(N=Nc2ccc(Cl)cc2[N+](=O)[O-])s1`, the growth was 83.8% (inactive).

In the case of `Cc1ccc(-c2nc(Nc3ccc(C)c(S(N)(=O)=O)c3)c3ccccc3n2)cc1`, the growth was 89.1% (inactive).

In the case of `C/C(=C\c1ccc(O)cc1O)c1ccc2ccc(O)cc2[o+]1`, the growth is 63.2% (inactive).

In the case of `O=C(N/N=C/c1ccc(-c2ccc(O)cc2)s1)c1[nH]c2ccc(Br)cc2c1-c1ccccc1`, the growth was -12.4% (active).

Regarding `COC(=O)C[C@](O)(CCCC(C)(C)O)C(=O)O[C@H]1C(OC)=C[C@@]23CCC(=O)N2CCc2cc4c(cc2[C@@H]13)OCO4`, the growth is 97.4% (inactive).

With `Cn1cc(-c2cc(N)n3nc(-c4c[nH]c5ccccc45)cc3n2)c2cc(Cl)ccc21`, the growth was -16.2% (active).

With `O=C(O)c1cccc(-c2ccc(/C=N/NC(=O)c3[nH]c4ccc(Br)cc4c3-c3ccccc3)o2)c1`, the growth is 88.5% (inactive).

`Cc1ccc(-c2cc(-c3ccccc3)[nH]c(=O)c2C#N)cc1`: the growth was 86.9% (inactive).

Take `CCOC(=O)C1=C(N)N(c2ccccc2)C2=C(C(=O)CC(C)(C)C2)C1c1ccccc1OC` (stereo not drawn): the growth is 99.2% (inactive).

On to `CCOC(=O)C1NN(c2ccc(S(N)(=O)=O)cc2)c2nc3nc(-c4cccs4)cc(-c4cccs4)c3c(=O)n21` (stereo not drawn), for which the growth was 96.2% (inactive).

As for `CN(C)c1nc(NCCNS(=O)(=O)c2ccc(C(=O)/C=C/c3ccc(F)cc3)cc2)nc(N2CCOCC2)n1`, the growth was -20.3% (active).

For `CCOC(=O)CNC(=O)CN(Cc1ccccc1)C(=O)[C@@]1(C)CCC[C@]2(C)[C@H]3CC4C(C(C)C)=C[C@]3(CC[C@H]21)[C@@H]1C(=O)CCC(=O)[C@H]41`, the growth was 2.73% (active).

As for `O=c1c2ccccc2nc(COc2ccccc2)n1/N=C/c1ccc(N2CCOCC2)cc1`, the growth is 100% (inactive).

Regarding `COc1ccc2[nH]c(O)c(N=NC(=O)COc3ccc(NC(=O)Nc4ccccc4)cc3)c2c1`, the growth is 96% (inactive).

For `Cc1ccc(NCC(=O)Cn2cc(COc3ccc(C=Nc4cnc5ccccc5c4)cc3)nn2)cc1`, the growth is 101% (inactive).

For `COc1ccc2[nH]c(=O)c(CSc3ccccc3Nc3nccc(-c4ccc5c(c4)OCO5)n3)cc2c1`, the growth is 74% (inactive).

Regarding `S=C(Nc1ccc(OCc2nc3ccc(Cl)cc3[nH]2)cc1)NC1CCCCC1`, the growth was -37.1% (active).

As for `CC[C@]12C=CCN3CC[C@]4(C(=C(C(=O)OC)C1)Nc1cc(OC)c([C@@H]5[C@H]6O[C@H]6[C@@]6(CC)CC(C(=O)OC)=C7Nc8cc(O)ccc8[C@@]78CCN5[C@@H]68)cc14)[C@@H]32`, the growth was -44.4% (active).

These data come from PubChem BioAssay (NCI).
